Reference: PubChem BioAssay
Where “and” joins values, the source holds several entries; their conditions need not be identical. Equal values may be shown once. Calls of active or inactive are those of the source. No stated cut-off is given here; in the data, active means parasite load remaining mostly below about 12% (no sharp cut-off); inactive means mostly above about 10%.

experiment: liver-stage malaria parasite growth inhibition, primary screen, cell-based, HepG2, luciferase luminescence, HepG2 viability (AID 624349);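 further: 100% = mean of DMSO negative control wells on the same plate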; conditions: P. berghei liver stage in HepG2, luciferase luminescence, concentration not given here; parasite load remaining: stronger effect = lower value; viability: measured here: HepG2 viability without parasites

| SMILES | viability | parasite load remaining |
| --- | --- | --- |
| CCOC(=O)c1c(C)[nH]c(/C=C2\C(=O)Nc3ccccc32)c1C | 69.8% | 39.2% (inactive) |
| NCCCn1cc(C2=C(c3c[nH]c4ccccc34)C(=O)NC2=O)c2ccccc21 | 148% | 53.3% (inactive) |
| Cc1cncc2cccc(S(=O)(=O)N3CCCN(C(=O)CN)C[C@H]3C)c12 | 68.1% | 43.2% (inactive) |
| O=c1[nH][nH]c2nnc(-c3c(-c4ccccc4)nn4ccccc34)cc12 | 101% | 41.8% (inactive) |
| O=C(O)Cc1c2ccccc2n2c1[nH]c(=O)c1ccccc12 | 170% | 35.1% (inactive) |
| N#Cc1c(-c2ccccc2)cc(-c2cc(Br)ccc2O)[nH]c1=O | 75.4% | 30.2% (inactive) |
| Nc1nc(O)c(C2=C3C(=Nc4ccccc43)C(=O)NCC2)[nH]1 | 99.9% | 45.8% (inactive) |
| COC1=C[C@]23CCCN2CCc2cc4c(cc2[C@]3(C)C1OC(=O)[C@@](O)(CCCC(C)(C)O)CC(=O)O)OCO4 (stereo not given in full) | 37.5% | -0.16% (inactive) |
| CCCC(=O)Oc1ccc2[nH]c(C(=O)c3cc4ccccc4[nH]3)cc2c1 | 104% | 38.9% (inactive) |
| CC[C@@H](CO)Nc1nc(NCc2ccc(-c3ccccn3)cc2)c2ncn(C(C)C)c2n1 | 75.3% | 181% (inactive) |
| O=C1NC(=O)/C(=C/c2ccc3c(c2)OCO3)S1 | 63.8% | 37.6% (inactive) |
| CCc1[nH]c(-c2ccc(OC)cc2)nc1-c1ccncc1 | 82.4% | 30.1% (inactive) |
| CCOc1nc(NC(=O)Cc2cc(OC)ccc2OC)cc(N)c1C#N | 72.7% | 37.8% (inactive) |
| O=C(Nc1cccc(Nc2nccc(Nc3cccc(C(F)(F)F)c3)n2)c1)C1CC1 | 99.7% and 89.6% | 36.9% (inactive) and 34.4% (inactive) |
| Cc1cc(C=C2C(=O)C=CC2=O)cc(C)c1O | 70.7% | 28.7% (inactive) |
| CC(C)n1cnc2c(NCc3ccccc3)nc(NCCCO)nc21 | 118% | 34.6% (inactive) |
| O=c1c(-c2ccc(F)cc2)c(-c2ccncc2)[nH]n1-c1ccc(Cl)cc1 | 68.5% | 36.4% (inactive) |
| CO[C@H]1C[C@@H]2CC[C@@H](C)[C@@](O)(O2)C(=O)C(=O)N2CCCC[C@H]2C(=O)O[C@H](C(C)C[C@H]2CC[C@@H](O)[C@H](OC)C2)CC(=O)[C@H](C)/C=C(\C)[C@@H](O)[C@@H](OC)C(=O)[C@H](C)C[C@H](C)/C=C/C=C/C=C/1C (stereo not given in full) | 63.2% | 45.4% (inactive) |
| Cn1cc(/C=C2\C(=O)Nc3ccc(S(N)(=O)=O)cc32)c2ccccc21 | 106% | 59.7% (inactive) |
| Nc1c(O)cccc1C(=O)CC(N)C(=O)O (stereo not given) | 73.1% | 62.4% (inactive) |

| SMILES | viability | parasite load remaining |
| --- | --- | --- |
| CC[n+]1c(/C=C/N(C)c2ccccc2)n(-c2ccccc2)c2ccc(-c3nc4ccccc4s3)cc21 | 152% | 33.2% (inactive) |
| O=C1NCCc2[nH]c(-c3ccnc(-c4cnc5ccccc5c4)c3)cc21 | 77.1% | 35.3% (inactive) |
| COc1ccc(S(=O)(=O)Nc2ccccc2CN(C)C/C=C/c2ccc(Cl)cc2)cc1 | 93.6% | 36.4% (inactive) |
| COc1cc2ncnc(Nc3cccc(O)c3)c2cc1OC | 68.3% | 52.5% (inactive) |
| CC(C)C(CO)Nc1nc(Nc2cccc(Cl)c2)c2ncn(C(C)C)c2n1 (stereo not given) | 63.2% | 30.5% (inactive) |
| NCCNc1ncc(C(N)=O)c(Nc2cccc(C(F)(F)F)c2)n1 | 76.9% | 37.1% (inactive) |
| Cn1cnc2cc3c(Nc4cccc(Br)c4)ncnc3cc21 | 165% | 14.5% (inactive) |
| O=C(O)/C=C/c1cc(Br)c(Br)c(Br)c1Br | 98.8% | 36.5% (inactive) |
| c1ccc(-c2cnc(Nc3ccc(OCCN4CCCC4)cc3)s2)cc1 | 100% | 46.3% (inactive) |
| COc1cc2ncnc(Nc3ccc(NC(=O)c4ccccc4)cc3)c2cc1OC | 100% | 41.1% (inactive) |
| O=C1c2ccccc2-c2nc3nnnn3nc21 | 0.01% | -1.07% (inactive) |
| Cn1nc2c3c(cccc31)C(=O)c1ccccc1-2 | 83.8% | 28.1% (inactive) |
| CC#CC(=O)Nc1cc2c(Nc3ccc(F)c(Cl)c3)ncnc2cn1 | 159% | 50.6% (inactive) |
| COc1cc2ncnc(N3CCN(C(=O)Nc4ccc(Oc5ccccc5)cc4)CC3)c2cc1OC | 89.5% | 27.2% (inactive) |
| COc1cc2nccc(Oc3ccc(NC(=S)NC(=O)c4ccccc4C)cc3)c2cc1OC | 80.3% | 22.3% (inactive) |
| CCOc1cc2ncnc(Nc3cccc(Br)c3)c2cc1OCC | 132% | 50.2% (inactive) |
| Cc1nc2cc3nc(-c4cccs4)cnc3cc2n1C | 168% | 6.62% (active) |
| O=C1NC(=O)c2c1c(-c1ccccc1Cl)cc1[nH]c3ccc(O)cc3c21 | 81% | 32.6% (inactive) |
| CC(C)n1cnc2c(Nc3cccc(Cl)c3)nc(NCCO)nc21 | 90.9% | 37.9% (inactive) |
| COC1[C@@H](OC)C[C@H](C)[C@@H](OC)C2=CC(=O)C=C(NC(=O)/C(C)=C/C=C\C(OC)[C@@H](OC(N)=O)/C(C)=C/[C@@H]1C)C2=O (stereo not given in full) | 84.1% | 25.3% (inactive) |
